{"source": "ChEMBL document CHEMBL1961873", "about": "“Compounds: GSK PKIS; Assays: Nanosyn kinase panel” (2012);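 note: each value is a mean of replicate percent inhibition readings against TRKA kinase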"}
{"target": "High affinity nerve growth factor receptor (Homo sapiens) (UniProt P04629)", "sequence (P04629 33-796 limits assumed)": "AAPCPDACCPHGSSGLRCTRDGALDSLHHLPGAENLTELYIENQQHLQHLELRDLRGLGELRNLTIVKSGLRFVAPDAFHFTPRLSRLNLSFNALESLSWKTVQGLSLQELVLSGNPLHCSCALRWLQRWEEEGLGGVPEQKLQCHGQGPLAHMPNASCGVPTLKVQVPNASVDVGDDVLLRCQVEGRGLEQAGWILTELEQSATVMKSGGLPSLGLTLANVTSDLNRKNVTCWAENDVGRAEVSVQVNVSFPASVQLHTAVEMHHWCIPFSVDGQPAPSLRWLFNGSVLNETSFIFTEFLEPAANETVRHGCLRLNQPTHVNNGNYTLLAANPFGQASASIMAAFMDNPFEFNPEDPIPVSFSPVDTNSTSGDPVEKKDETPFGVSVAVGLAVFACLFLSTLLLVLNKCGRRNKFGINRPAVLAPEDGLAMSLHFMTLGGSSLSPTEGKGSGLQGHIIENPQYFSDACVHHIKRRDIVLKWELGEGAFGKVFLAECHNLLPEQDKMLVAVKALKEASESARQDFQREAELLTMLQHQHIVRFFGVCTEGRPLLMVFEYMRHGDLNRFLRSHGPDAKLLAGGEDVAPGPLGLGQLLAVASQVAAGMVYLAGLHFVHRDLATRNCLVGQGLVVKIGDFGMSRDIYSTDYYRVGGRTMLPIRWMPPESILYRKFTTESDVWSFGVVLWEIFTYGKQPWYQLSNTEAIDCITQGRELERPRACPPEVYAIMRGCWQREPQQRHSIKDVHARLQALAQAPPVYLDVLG", "settings": "at 0.1 µM", "units": {"inhibition": "%"}}
{"smiles": "COc1cc2ncnc(Nc3ccc(C)c(O)c3)c2cc1OC", "inhibition": 1.85}
{"smiles": "Cc1cc(-c2ccccn2)cc(C)c1/C=C/c1cncc(-c2nn[nH]n2)c1", "inhibition": 2.23}
{"smiles": "CC(C)c1ccc2c(c1)NC(=O)/C2=N/Nc1ccc(S(N)(=O)=O)cc1", "inhibition": 3.96}
{"smiles": "CCn1c(-c2nonc2N)nc2ccc(F)cc21", "inhibition": 2.92}
{"smiles": "CN(c1ccc(NC(=O)Nc2ccc(OC(F)(F)F)cc2)cc1)c1ccnc(Nc2cccc(S(N)(=O)=O)c2)n1", "inhibition": 30}
{"smiles": "c1ccc(Nc2ncc(-c3ccccc3)o2)cc1", "inhibition": 0.26}
{"smiles": "CCOc1nccc2c1nc(-c1nonc1N)n2CC", "inhibition": -1.22}
{"smiles": "COc1cccc(-n2ncc3c(N/N=C/c4ccc(S(C)(=O)=O)cc4)ncnc32)c1", "inhibition": 4.94}
{"smiles": "Cc1ccc2c(-c3ccnc(Nc4cccc(C(F)(F)F)c4)n3)c(-c3ccccc3)nn2n1", "inhibition": 1.79}
{"smiles": "NS(=O)(=O)c1cccc(Nc2cc(-c3ccc(F)cc3)n[nH]2)c1", "inhibition": 2.83}
{"smiles": "CCCN1CCCC(c2ccc(Nc3nc(Nc4cc(F)ccc4C(N)=O)c4cc[nH]c4n3)c(OC)c2)C1", "note": "(centres undefined)", "inhibition": 3.35}
{"smiles": "c1ccc(Cc2nc3ccc(Nc4ncnc5ccccc45)cc3[nH]2)cc1", "inhibition": 2.77}
{"smiles": "CN1CCN(C(=O)c2ccc(NC(=O)Nc3ccc(N(C)c4ccnc(Nc5ccc(CS(C)(=O)=O)cc5)n4)cc3)cc2)CC1", "inhibition": 7.78}
{"smiles": "N#Cc1cccc(Nc2nccc(-c3cnn4ncccc34)n2)c1", "inhibition": 15.4}
{"smiles": "Nc1nccc(-c2c(-c3ccc(F)cc3)ncn2CCCN2CCOCC2)n1", "inhibition": -0.29}
{"smiles": "COc1cc(/C=N/Nc2ncnc3c2cnn3C(C)C)ccc1O", "inhibition": 1.66}
{"smiles": "O=C(Nc1ccc(Oc2ccc3[nH]c(NC(=O)c4ccco4)nc3c2)cc1)Nc1cc(C(F)(F)F)ccc1F", "inhibition": 30.2}
{"smiles": "Cc1ccc(Nc2ccnc(Nc3cccc(C(N)=O)c3)n2)cc1O", "inhibition": 4.38}
{"smiles": "COC(=O)c1cncc(/C=C/c2c(C)cc(O)cc2C)c1", "inhibition": 2.21}
{"smiles": "Cc1cc(O)cc(C)c1/C=C/c1cncc(C(=O)N(C)C)c1", "inhibition": 2.88}
{"smiles": "NC(=O)c1cccc(Nc2nccc(Nc3cccc(F)c3)n2)c1", "inhibition": 1.89}
{"smiles": "COc1cc2ncnc(Nc3ccc4c(cnn4Cc4ccccc4)c3)c2cc1OC", "inhibition": 0.45}
{"smiles": "CCn1c(-c2nonc2N)nc2c(C#CC(C)(C)O)nc(OCCNC)cc21", "inhibition": 3.54}
{"smiles": "Nc1nccc(C#Cc2cncnc2Nc2ccc(OCc3cccc(F)c3)c(Cl)c2)n1", "inhibition": 4.45}
{"smiles": "COC(=O)Nc1nc2cc(Oc3ccc(NC(=O)Nc4cccc(Br)c4)cc3)ccc2[nH]1", "inhibition": 28.4}
{"smiles": "O=C1Nc2ccccc2/C1=C/Nc1ccc2[nH]c(=O)[nH]c2c1", "inhibition": 11.6}
{"smiles": "NS(=O)(=O)c1ccc(Nc2cc(-c3cccc(O)c3)n[nH]2)cc1", "inhibition": 4.76}
{"smiles": "COc1cc2ncn(-c3cc(OCc4ccccc4S(C)(=O)=O)c(C#N)s3)c2cc1OC", "inhibition": 5.48}
{"smiles": "CC(C)c1ccc(Nc2nccc(-c3cnn4ncccc34)n2)cc1", "inhibition": 3.65}
{"smiles": "NS(=O)(=O)c1ccc(N/N=C2\\C(=O)Nc3ccc(Cl)cc32)cc1", "inhibition": 3.01}
{"smiles": "FC(F)(F)c1ccc(-c2nn3ncccc3c2-c2ccnc(Nc3ccc4c(c3)OCCO4)n2)cc1", "inhibition": -1.21}
{"smiles": "Nc1ccc(C#Cc2cncnc2Nc2ccc(OCc3cccc(F)c3)c(Cl)c2)cc1", "inhibition": 4.31}
{"smiles": "Cc1ccc(O)cc1Nc1ccnc2ccc(S(C)(=O)=O)cc12", "inhibition": 2.69}
{"smiles": "NS(=O)(=O)c1ccc(NC=C2C(=O)Nc3ccc4ncsc4c32)cc1", "inhibition": 15.9}
